Read-out in test [1]: NAD(P)H dehydrogenase [quinone] 1 (NQO1), NQO1 (gene 1728)
The test is described as follows: LTEA_HepaRG_NQO1: Life Technologies and Expression Analysis (LTEA) Assay for NAD(P)H dehydrogenase [quinone] 1 (NQO1) using HepaRG (AID 2283526). The conditions noted are these: mRNA level, 48 h; actives raise or lower the signal. In short, it runs like this: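 In this assay, gene expression is read by qRT-PCR after 48 h exposure of HepaRG cells to eight concentrations (max 100 uM, half-log) in 0.5% DMSO. Each chemical runs in duplicate, and activity is scored relative to vehicle.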

Read-out in test [2]: Nuclear factor erythroid 2-related factor 2 (Homo sapiens) (UniProt Q16236)
The test is described as follows: LTEA_HepaRG_NFE2L2: Life Technologies and Expression Analysis (LTEA) Assay for Nuclear factor erythroid 2-related factor 2 (NFE2L2) Transcription Factor using HepaRG (AID 2283527). Conditions: mRNA level, 48 h; actives raise or lower the signal. In short, it runs like this: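 HepaRG, 48 h dosing, 8-pt half-log series from 100 uM in 0.5% DMSO, duplicates. Read-out: NFE2L2 mRNA by qRT-PCR (ACTB/GAPDH/POLR2A normalization). Bidirectional curve fit vs DMSO baseline.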

Read-out in test [3]: succinate dehydrogenase complex iron sulfur subunit B (SDHB), SDHB (gene 6390)
Kind of test: LTEA_HepaRG_SDHB: Life Technologies and Expression Analysis (LTEA) Assay for succinate dehydrogenase complex iron sulfur subunit B (SDHB) using HepaRG (AID 2283528). Conditions: mRNA level, 48 h; actives raise or lower the signal. In short, it runs like this:
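SDHB transcript level read by TaqMan qRT-PCR, housekeeping-normalised (ACTB, GAPDH, POLR2A), after 48 h chemical treatment of plated HepaRG cells; eight concentrations top 100 uM, half-log steps, 0.5% DMSO, duplicates; fitted both directions against DMSO.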

Read-out in test [4]: Signal transducer and activator of transcription 3 (Homo sapiens) (UniProt P40763)
Kind of test: LTEA_HepaRG_STAT3: Life Technologies and Expression Analysis (LTEA) Assay for Signal transducer and activator of transcription (STAT3) using HepaRG (AID 2283529). The conditions noted are these: mRNA level, 48 h; actives raise or lower the signal. The procedure, abridged:
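HepaRG, 48 h exposure, 8-pt half-log series (top 100 uM), 0.5% DMSO vehicle, duplicates. Readout: STAT3 transcript by Fluidigm qRT-PCR, housekeeping-normalized; bidirectional fit vs DMSO baseline.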

Read-out in test [5]: sulfotransferase 2A1 (SULT2A1), SULT2A1 (gene 6822)
The test is described as follows: LTEA_HepaRG_SULT2A1: Life Technologies and Expression Analysis (LTEA) Assay for sulfotransferase 2A1 (SULT2A1) using HepaRG (AID 2283531). Conditions: mRNA level, 48 h; actives raise or lower the signal. In short, it runs like this:
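Transcript levels of SULT2A1, quantified by qRT-PCR and normalized to three housekeeping genes, serve as the readout. Human HepaRG cultures receive test chemicals for 48 h at up to 100 uM in half-log steps, with 0.5% DMSO vehicle.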

Read-out in test [6]: Transforming Growth Factor (TGFA), TGFA (gene 7039)
The test is described as follows: LTEA_HepaRG_TGFA: Life Technologies and Expression Analysis (LTEA) Assay for Transforming Growth Factor (TGFA) using HepaRG (AID 2283532). The conditions noted are these: mRNA level, 48 h; actives raise or lower the signal. The procedure, abridged: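 qRT-PCR read-out of TGFA transcript, normalized to three housekeeping genes, fitted bidirectionally against 0.5% DMSO baseline. Human HepaRG cultures received chemicals for 48 h at eight half-log concentrations, top 100 uM.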

Read-out in test [7]: Transforming Growth Factor (TGFB1), TGFB1 (gene 7040)
Kind of test: LTEA_HepaRG_TGFB1: Life Technologies and Expression Analysis (LTEA) Assay for Transforming Growth Factor (TGFB1) Transporter using HepaRG (AID 2283533). Conditions: mRNA level, 48 h; actives raise or lower the signal. In short, it runs like this: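 HepaRG, 48 h post-plating, switched to serum-free induction medium; chemicals 100 uM top, half-log, 8 pts, 0.5% DMSO, dup; 48 h exposure; RNA → Fluidigm TaqMan qRT-PCR; norm ACTB/GAPDH/POLR2A; bidirectional fit vs DMSO.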

Read-out in the next test: TIMP1, TIMP1 (gene 7076)
The test is described as follows: LTEA_HepaRG_TIMP1: Life Technologies and Expression Analysis (LTEA) Assay for TIMP1 using HepaRG (AID 2283534). The conditions noted are these: mRNA level, 48 h; actives raise or lower the signal. In short, it runs like this: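 Readout is TIMP1 mRNA level measured by qRT-PCR and normalized to three housekeeping genes. Human HepaRG cells were treated for 48 h in duplicate at eight concentrations up to 100 uM (0.5% DMSO); gain or loss fitted against DMSO.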

Read-out in test [8]: Tumor necrosis factor receptor 1 (TNFRSF1A), TNFRSF1A (gene 7132)
Kind of test: LTEA_HepaRG_TNFRSF1A: Life Technologies and Expression Analysis (LTEA) Assay for Tumor necrosis factor receptor 1 (TNFRSF1A) using HepaRG (AID 2283535). Conditions: mRNA level, 48 h; actives raise or lower the signal. In short, it runs like this: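 Read-out is TNFRSF1A transcript level by TaqMan qRT-PCR, normalized to three housekeeping genes, scored as gain or loss of signal versus 0.5% DMSO. Human HepaRG cells received test chemicals for 48 h at up to 100 uM (half-log series).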

Read-out in test [9]: Thyroid Hormone Responsive (THRSP), THRSP (gene 7069)
The test is described as follows: LTEA_HepaRG_THRSP: Life Technologies and Expression Analysis (LTEA) Assay for Thyroid Hormone Responsive (THRSP) using HepaRG (AID 2283536). The conditions noted are these: mRNA level, 48 h; actives raise or lower the signal. In short, it runs like this:
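qRT-PCR read-out (Fluidigm TaqMan), housekeeping-normalized (ACTB/GAPDH/POLR2A). HepaRG, 48 h chemical exposure, 8-pt half-log series from 100 uM in 0.5% DMSO, duplicates. Bidirectional curve fit vs 0.5% DMSO baseline.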

Read-out in test [10]: UDP glucuronosyltransferase (UGT1A1), UGT1A1 (gene 54658)
Kind of test: LTEA_HepaRG_UGT1A1: Life Technologies and Expression Analysis (LTEA) Assay for UDP glucuronosyltransferase (UGT1A1) using HepaRG (AID 2283538). The conditions noted are these: mRNA level, 48 h; actives raise or lower the signal. In short, it runs like this: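 mRNA induction or loss of UGT1A1, by TaqMan qRT-PCR, in duplicate HepaRG wells after 48 h exposure to half-log dilutions topping at 100 uM; DMSO (0.5%) served as baseline.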

Read-out in test [11]: UDP glucuronosyltransferase (UGT1A6), UGT1A6 (gene 54578)
Kind of test: LTEA_HepaRG_UGT1A6: Life Technologies and Expression Analysis (LTEA) Assay for UDP glucuronosyltransferase (UGT1A6) using HepaRG (AID 2283539). Conditions: mRNA level, 48 h; actives raise or lower the signal. The procedure, abridged: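 HepaRG, 48 h post-plating switch to serum-free induction medium; chemical 48 h, 100 uM top, half-log x8, duplicate, 0.5% DMSO. Phenobarbital 1mM induction control. UGT1A6 mRNA by TaqMan qRT-PCR; gain/loss fit vs DMSO.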

Read-out in test [12]: X-box binding protein 1 (XBP1), XBP1 (gene 7494)
The test is described as follows: LTEA_HepaRG_XBP1: Life Technologies and Expression Analysis (LTEA) Assay for X-box binding protein 1 (XBP1) using HepaRG (AID 2283540). The conditions noted are these: mRNA level, 48 h; actives raise or lower the signal. The procedure, abridged:
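Transcript levels of XBP1, measured by qRT-PCR and normalised to three housekeeping genes, were fitted bidirectionally relative to 0.5% DMSO controls. Human HepaRG cells received eight-point half-log dilutions from 100 uM for 48 h.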

A short description of test [13]: LTEA_HepaRG_LDH_cytotoxicity: Cytotoxicity Assessment in the Life Technologies and Expression Analysis (LTEA) Assay (AID 2283563; active = hit-call score of the fitted dose curve at least 0.9, where 1 is the maximum;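 as to AC50: LDH activity released into spent culture medium as a marker of cell death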). In short, it runs like this:
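Cells were thawed and plated for 48 h. Medium was then replaced with serum-free induction medium. Chemicals (8 half-log points, maximum 100 uM, 0.5% DMSO) were added in duplicate for 48 h, after which spent medium was assayed for LDH.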

Read-out in test [14]: Cellular tumor antigen p53 (Homo sapiens) (UniProt P04637)
The test is described as follows: LTEA_HepaRG_TP53: Life Technologies and Expression Analysis (LTEA) Assay for Tumor Protein P53 (TP53) using HepaRG (AID 2283537). The conditions noted are these: mRNA level, 48 h; actives raise or lower the signal. The procedure, abridged: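 TP53 transcript measured by qRT-PCR, normalized to three housekeeping genes, after 48 h treatment of human HepaRG cultures with chemicals from 100 uM downward in half-log steps (0.5% DMSO vehicle, serum-free induction medium). Up- or down-regulation fitted against DMSO.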

Test [15] in a line: TOX21_p53_BLA_p2_viability: Viability Assessment in the Tox21 HCT-116 p53 Agonism Beta-lactamase Assay, Phase 2 (AID 2283591; active = hit-call score of the fitted dose curve at least 0.9, where 1 is the maximum;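 also: compound exposure lasted 16 h at 37 °C; actives lower the ATP signal meaning cytotoxicity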). In short, it runs like this:
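HCT116 p53-bla cells, 4000/well, dosed after 5 h plating (217-fold dilution of DMSO stocks) and incubated 16 h at 37C. Viability taken as cellular ATP by CellTiter-Glo luminescence after 30 min RT; signal loss marks cytotoxicity.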

Test [16] deals with Cellular tumor antigen p53 (Homo sapiens) (UniProt P04637). Kind of test: TOX21_p53_BLA_p2_ratio: Tox21 HCT-116 p53 Agonism Beta-lactamase Assay, Ratio, Phase 2 (AID 2283592; active = hit-call score of the fitted dose curve at least 0.9, where 1 is the maximum). The procedure, abridged:
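Plated HCT116 p53-bla cells (4000/well) received compound after 5 h, then 16 h at 37C/5% CO2. CCF4-AM added, 2 h RT. Ratio of 460 to 530 nm emission taken as the p53 reporter signal.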

Test [17] in a line: TOX21_p53_BLA_p3_viability: Viability Assessment in the Tox21 HCT-116 p53 Agonism Beta-lactamase Assay, Phase 3 (AID 2283593; active = hit-call score of the fitted dose curve at least 0.9, where 1 is the maximum;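 also: cells exposed to compound for 16 h before reading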). In short, it runs like this: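 HCT116 cells, 4000/well, dosed 5 h after plating by pin transfer (217-fold dilution from DMSO stock) and incubated 16 h at 37C, 5% CO2. Viability read as ATP luminescence with CellTiter-Glo after 30 min at room temperature.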

The structures appear in SMILES notation. Inconclusive results are not listed. The source holds several records for some structures; these can differ, active in one and inactive in another. The source made the active and inactive calls. The calls were made as follows, unless noted: active = hit-call score of the fitted dose curve at least 0.9, where 1 is the maximum; inactive = score below 0.9.

Cellular tumor antigen p53 (Homo sapiens), sequence (P04637 whole entry, looked up): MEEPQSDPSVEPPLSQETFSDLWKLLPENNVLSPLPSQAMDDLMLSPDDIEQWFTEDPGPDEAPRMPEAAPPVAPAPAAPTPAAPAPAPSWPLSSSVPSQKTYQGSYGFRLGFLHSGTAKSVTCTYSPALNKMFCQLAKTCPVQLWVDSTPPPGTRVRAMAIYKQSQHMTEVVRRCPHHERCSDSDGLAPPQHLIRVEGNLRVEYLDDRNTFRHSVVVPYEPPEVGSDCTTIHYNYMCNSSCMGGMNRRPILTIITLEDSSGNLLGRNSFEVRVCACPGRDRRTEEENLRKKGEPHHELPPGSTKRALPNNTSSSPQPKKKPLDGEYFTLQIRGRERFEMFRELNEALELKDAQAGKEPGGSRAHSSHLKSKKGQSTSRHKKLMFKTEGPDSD
Nuclear factor erythroid 2-related factor 2 (Homo sapiens), sequence (Q16236 whole entry, looked up): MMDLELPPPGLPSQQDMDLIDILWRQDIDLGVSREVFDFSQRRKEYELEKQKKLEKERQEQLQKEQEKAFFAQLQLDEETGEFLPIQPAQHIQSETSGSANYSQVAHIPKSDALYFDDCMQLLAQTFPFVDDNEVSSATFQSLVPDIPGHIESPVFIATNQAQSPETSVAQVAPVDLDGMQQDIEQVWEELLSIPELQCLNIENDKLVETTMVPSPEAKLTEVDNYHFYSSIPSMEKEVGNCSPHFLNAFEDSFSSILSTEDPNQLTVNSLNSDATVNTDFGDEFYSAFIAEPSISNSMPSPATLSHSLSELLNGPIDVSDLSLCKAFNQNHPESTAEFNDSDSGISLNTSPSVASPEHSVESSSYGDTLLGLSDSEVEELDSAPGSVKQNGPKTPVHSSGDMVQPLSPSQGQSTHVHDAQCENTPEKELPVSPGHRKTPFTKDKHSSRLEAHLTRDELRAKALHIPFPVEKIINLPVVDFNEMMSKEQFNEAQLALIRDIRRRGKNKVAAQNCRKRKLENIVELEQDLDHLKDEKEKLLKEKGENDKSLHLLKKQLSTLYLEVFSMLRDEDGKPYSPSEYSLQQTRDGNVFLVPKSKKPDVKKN
Signal transducer and activator of transcription 3 (Homo sapiens), sequence (P40763 whole entry, looked up): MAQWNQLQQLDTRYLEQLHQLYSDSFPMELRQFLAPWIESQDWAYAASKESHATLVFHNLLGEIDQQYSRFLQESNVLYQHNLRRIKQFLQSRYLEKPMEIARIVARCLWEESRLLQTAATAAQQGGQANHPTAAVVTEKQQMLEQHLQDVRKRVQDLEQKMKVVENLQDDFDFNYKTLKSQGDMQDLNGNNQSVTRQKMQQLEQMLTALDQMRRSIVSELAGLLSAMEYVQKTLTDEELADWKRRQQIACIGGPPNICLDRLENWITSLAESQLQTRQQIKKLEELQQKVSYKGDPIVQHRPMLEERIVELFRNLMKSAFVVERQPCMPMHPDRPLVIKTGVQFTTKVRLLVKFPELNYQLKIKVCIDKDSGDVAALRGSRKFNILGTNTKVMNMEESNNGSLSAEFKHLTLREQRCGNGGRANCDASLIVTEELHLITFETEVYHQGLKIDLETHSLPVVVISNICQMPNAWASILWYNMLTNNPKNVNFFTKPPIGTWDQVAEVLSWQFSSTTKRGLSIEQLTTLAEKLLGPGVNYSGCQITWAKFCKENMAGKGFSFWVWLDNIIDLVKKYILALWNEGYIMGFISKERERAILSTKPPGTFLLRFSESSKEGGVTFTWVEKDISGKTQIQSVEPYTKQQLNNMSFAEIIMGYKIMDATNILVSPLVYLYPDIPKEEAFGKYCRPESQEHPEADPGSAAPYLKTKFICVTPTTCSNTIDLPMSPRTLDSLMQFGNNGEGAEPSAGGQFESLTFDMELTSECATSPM

One may read the AC50 as the midpoint of the concentration-response curve, whichever way the signal moves. Take `O=C(O)c1cc(Oc2ccc(C(F)(F)F)cc2Cl)ccc1[N+](=O)[O-]`: the call in test [1], in test [2], in test [3], in test [4], in test [6] and in [7] was inactive. Also, the outcome is “inactive” with TIMP1, TIMP1 (gene 7076); “inactive” in [8]; “inactive” in test [9]; “inactive” in test [11]; “inactive” in test [12]; “inactive” in [13]. The values for the AC50 in test [5] and in [10] were 50 µM (active) and 22.7 µM (active), respectively.
`COc1cc(OC)nc(Sc2cccc(Cl)c2C(=O)O)n1`: the compound was classed as inactive in test [1], in test [2], in test [3], in test [4], in test [5] and in test [6]. Also, the outcome was “inactive” in test [7]; “inactive” with TIMP1, TIMP1 (gene 7076); “inactive” in [8]; “inactive” in test [9]; “inactive” in test [14]; “inactive” in test [10]. In addition, the result in test [11], in [12], in test [13], in test [15], in test [16] and in test [17] was inactive.
`C[Si](Cn1cncn1)(c1ccc(F)cc1)c1ccc(F)cc1`: the outcome in [1] was “inactive”; in test [3], “inactive”; in test [4], “inactive”; in the test with TIMP1, TIMP1 (gene 7076), “inactive”; in test [14], “inactive”; in test [15], “inactive”. The outcome in test [16] and in test [17] was inactive. Besides, the AC50 was 39.3 µM (active) in test [2]; 73.5 µM (active) in test [5]; 65.1 µM (active) in test [6]; 34.1 µM (active) in test [7]; 50 µM (active) in test [8]; 5.9 µM (active) in test [9]. For the same compound, the half-maximal activity concentration (AC50) is 66.3 µM (active) in test [10]; 50 µM (active) in test [11]; 90 µM (active) in [12]; 33.4 µM (active) in test [13]; 23.1 µM (active) in test [15].

The record behind these values is PubChem BioAssay (EPA / NIEHS).
